Calls of active or inactive are those of the source. Unless noted, how the calls were made is not given here.

From PubChem BioAssay come the findings set out here.

Experiment [1] deals with XIP peptide (Xip251-270) binding. The experiment in a line: XIP fragment 251-270 binding compounds – biochemical, small-molecule microarray, fluorescence 635/667 nm, 0.1 µg/mL protein, primary screen (AID 1182). Particulars: fluorescent protein binding, 635 nm, higher = more signal, called active from +8 up or from −8 down.
In experiment [2] the test system is XIP peptide (Xip251-270). The experiment in a line: compounds binding XIP fragment 251-270 – biochemical, small-molecule microarray, fluorescence 635/667 nm, 0.5 µg/mL protein, primary screen (AID 1183). Particulars: fluorescence 635 nm, higher = more signal.
Experiment [3] is described as follows: blood-stage malaria parasite viability loss – strain 3D7, DAPI fluorescence, 100 nL, primary screen (AID 1184).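 Further: parasites grown inside human red blood cells in medium with human serum.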 The note with it: P. falciparum 3D7 growth, 3 d, higher = more signal.
The target in experiment [4] is Homeobox protein Hox-A13 (Mus musculus) (UniProt Q62424). The experiment in a line: disruptors of Hoxa13 oligonucleotide interaction – biochemical, fluorescence polarization, labeled oligonucleotide, primary screen (AID 1185). Particulars: Hoxa13:DNA binding, 15 min, higher = more signal, called active from +8 up or from −8 down. On the technique in general: Fluorescence polarisation rises when a labelled molecule tumbles more slowly, as on binding a larger partner.
Chain of Homeobox protein Hox-A13 (Mus musculus) (Q62424 whole entry, looked up): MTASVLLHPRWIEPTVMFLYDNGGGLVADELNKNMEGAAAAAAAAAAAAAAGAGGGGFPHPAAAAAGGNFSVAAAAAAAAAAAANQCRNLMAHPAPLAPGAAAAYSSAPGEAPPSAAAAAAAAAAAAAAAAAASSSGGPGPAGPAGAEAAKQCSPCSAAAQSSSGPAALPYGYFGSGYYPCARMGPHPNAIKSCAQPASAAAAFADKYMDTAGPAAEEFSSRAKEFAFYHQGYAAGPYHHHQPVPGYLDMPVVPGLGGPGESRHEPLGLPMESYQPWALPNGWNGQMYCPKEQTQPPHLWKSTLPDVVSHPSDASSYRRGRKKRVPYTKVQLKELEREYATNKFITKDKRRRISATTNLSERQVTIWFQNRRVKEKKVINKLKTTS

The nature of experiment [5]: blockers of DNA damage checkpoint Chk1 activation – imaging, HeLa, hydroxyurea, phospho-Chk1 antibody, percent positive cells, primary screen (AID 1186). Particulars: hydroxyurea-induced phospho-Chk1 immunofluorescence imaging, higher = more signal.
A short description of experiment [6]: blockers of DNA damage checkpoint Chk1 activation – imaging, HeLa, hydroxyurea, phospho-Chk1 nuclear intensity, primary screen (AID 1187). The note with it: hydroxyurea-induced phospho-Chk1 immunofluorescence imaging, higher = more signal.

Consider `C[C@]1(C(=O)O)c2ccccc2C(=O)N(Cc2cc(C(F)(F)F)cc(C(F)(F)F)c2)[C@H]1c1ccc(CO)cc1`, for which the composite z-score in experiment [1] was 0.17 (inactive); in experiment [2], 0.816. In addition, the z-score in experiment [3] is 1.06; in experiment [4], -2.61 (inactive); in experiment [5] it was 0.19 (inactive); in experiment [6], 0.362 (inactive).
As for `CC(C)(C)OC(=O)CC[C@]1(C(N)=O)N=C(c2ccc(OCCCO)cc2)O[C@H]1c1ccccc1N=[N+]=[N-]`, the composite z-score was 0.466 (inactive) in experiment [1] and 0.351 in experiment [2]. Also, the z-score in experiment [3] is 0.129; in experiment [4] it was -6.52 (inactive); in experiment [5] it was -0.373 (inactive); in experiment [6], -0.285 (inactive).
Turning to `[N-]=[N+]=NCc1ccccc1[C@H]1OC(c2ccc(OCCCO)cc2)=N[C@@]1(Cc1ccccc1N=[N+]=[N-])C(=O)N1CCOCC1`, the composite z-score is -0.185 (inactive) in experiment [1] and 0.604 in experiment [2]. Further, the z-score in experiment [3] was -2.27; in experiment [4], -1.45 (inactive); in experiment [5], -0.332 (inactive); in experiment [6], 0.0967 (inactive).
In the case of `COCCOC(=O)N1C(=O)[C@@]2(c3cc(C#CCNC(N)=O)ccc31)[C@H](C(=O)N1CCN(c3ncccn3)CC1)[C@H]1C(=O)O[C@H](c3ccccc3)[C@H](c3ccccc3)N1[C@@H]2c1ccc(O)cc1`, the composite z-score in experiment [1] was -0.417 (inactive); in experiment [2], 0.288. Also, the z-score is 0.614 in experiment [3], -0.508 (inactive) in experiment [4], -0.171 (inactive) in experiment [5] and -0.206 (inactive) in experiment [6].
Regarding `C[C@@]1([C@@H](NS(=O)(=O)c2cccc3cccnc23)c2ccc(-c3ccccc3)cc2)C[C@H]1C1CCCCC1`, the composite z-score in experiment [1] is 0.648 (inactive); in experiment [2], -0.209. Further, the z-score in experiment [3] was -0.748; in experiment [4] it was 2.32 (inactive); in experiment [5] it was 1.42 (inactive); in experiment [6], 0.534 (inactive).
For `COC(=O)[C@@]1(Cc2ccc(F)cc2)[C@H]2c3cc(C(=O)N(C)C)n(Cc4cccc5ccccc45)c3C[C@H]2CN1C(=O)c1ccccc1`, the composite z-score in experiment [1] was 0.0361 (inactive); in experiment [2], 0.891. Also, the z-score in experiment [3] was -1.51; in experiment [4] it was -4.81 (inactive); in experiment [5], 0.406 (inactive); in experiment [6] it was 0.252 (inactive).
With `COC(=O)C1=CC(CCCO)=CC(c2ccc(CN3CCCC3)cc2)N(C)C=C1C(=O)OC` (configuration not stated), the composite z-score in experiment [1] is 0.736 (inactive); in experiment [2] it was 0.873. The z-score in experiment [3] is 0.34; in experiment [4], -6.09 (inactive); in experiment [5], -0.118 (inactive); in experiment [6], -0.428 (inactive).
Turning to `COc1ccc(C(=O)Nc2ccc(CN3C(=O)[C@]4(O[C@H](CC(=O)N(CCO)Cc5ccccc5)[C@@H]([Si](C)(C)c5ccc(OC)cc5)[C@@H]4C)c4ccccc43)cc2)cc1`, the composite z-score in experiment [1] is 0.321 (inactive); in experiment [2] it was 0.703. Besides, the z-score in experiment [3] is -2; in experiment [4], -1.96 (inactive); in experiment [5], 0.274 (inactive); in experiment [6], 0.337 (inactive).
Consider `Cc1ccc(S[C@]2(C(=O)NC3CC3)CC(=O)N(C3Cc4ccccc4C3)[C@@H]2c2ccc(CO)cc2I)cc1`, for which the composite z-score in experiment [1] was 0.406 (inactive); in experiment [2], 0.559. Further, the z-score was -0.396 in experiment [3], -2.46 (inactive) in experiment [4], 0.586 (inactive) in experiment [5] and 0.97 (inactive) in experiment [6].
Consider `CCOC(=O)C1=CCC(c2ccncc2)N(S(=O)(=O)c2ccc(C)cc2)C1` (configuration not stated), for which the values for the composite z-score in experiment [1] and in experiment [2] were 0.373 (inactive) and 0.835, respectively. Besides, the z-score in experiment [3] was -0.886; in experiment [4], -4.63 (inactive); in experiment [5] it was 0.0325 (inactive); in experiment [6], 0.104 (inactive).
Turning to `CCOC(=O)C1=CC[C@@H](c2ccccc2)N(S(=O)(=O)c2ccc(C)cc2)[C@@H]1C#N`, the results for the composite z-score in experiment [1] and in experiment [2] were 0.216 (inactive) and 0.423, respectively. Moreover, the z-score in experiment [3] was -0.465; in experiment [4], -4.26 (inactive); in experiment [5], -1.95 (inactive); in experiment [6], -2.5 (inactive).
Consider `Cc1ccc(S[C@]2(C(=O)NCCN3CCOCC3)CC(=O)N(C(C)C)[C@@H]2c2ccc(CO)cc2I)cc1`, for which the composite z-score is 0.342 (inactive) in experiment [1] and 0.93 in experiment [2]. Moreover, the z-score in experiment [3] is -0.191; in experiment [4], -3.43 (inactive); in experiment [5], -0.395 (inactive); in experiment [6] it was -0.0483 (inactive).
With `C=CC[C@]1(C(N)=O)N=C(c2ccc(OCCCO)cc2)O[C@H]1c1ccccc1N=[N+]=[N-]`, the composite z-score is 1.26 (inactive) in experiment [1] and 0.688 in experiment [2]. Also, the z-score in experiment [3] was -1.98; in experiment [4], -5.2 (inactive); in experiment [5] it was -0.37 (inactive); in experiment [6], -0.532 (inactive).
`O=C1NC(=O)C2C1C=CC(C(O)C1CCCCC1)N2Nc1ccccn1` (configuration not stated): the composite z-score was -0.275 (inactive) in experiment [1] and 0.27 in experiment [2]. Further, the z-score was 0.582 in experiment [3], -2.17 (inactive) in experiment [4], 1.04 (inactive) in experiment [5] and 1.39 (inactive) in experiment [6].
With `COC(=O)[C@@]1(Cc2ccc(OC)cc2)[C@H]2c3cc(C(=O)N(C)C)n(Cc4c(CO)[nH]cc(C)c4=O)c3C[C@H]2CN1C(=O)c1ccccc1`, the composite z-score in experiment [1] was -0.582 (inactive); in experiment [2], 0.349. The z-score in experiment [3] was -0.116; in experiment [4], -3.64 (inactive); in experiment [5], 0.54 (inactive); in experiment [6] it was 0.376 (inactive).
For `C=CCN1C(=O)[C@]2(O[C@H](CCO)[C@@H]([Si](C)(C)c3ccc(OC)cc3)[C@@H]2C)c2cc(N3C(=O)c4ccccc4Oc4ccccc43)ccc21`, the composite z-score in experiment [1] was 0.297 (inactive); in experiment [2], 0.671. Moreover, the z-score in experiment [3] was -2.42; in experiment [4], -4.93 (inactive); in experiment [5], -1.05 (inactive); in experiment [6], -1.5 (inactive).
For `O=C1C[C@@](C(=O)NCC(F)(F)F)(c2ccc([N+](=O)[O-])cc2)[C@@H](c2ccc(CO)cc2I)N1CC12CC3CC(CC(C3)C1)C2`, the composite z-score was 2.08 (inactive) in experiment [1] and 0.797 in experiment [2]. Further, the z-score in experiment [3] is -1.23; in experiment [4] it was -2.47 (inactive); in experiment [5], -0.353 (inactive); in experiment [6], -0.245 (inactive).
